This note sets out measurements from PubChem BioAssay.

Assay [1] can be described thus: anti-His antibody binders, primary screen, artefact control for SMM control protein annotation, biochemical, small-molecule microarray, 635 nm fluorescence (AID 1128).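 Note: score merges feature fluorescence with signal-to-noise for each printed compound spot.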 The conditions noted are these: anti-His Alexa647 antibody binding, higher = more signal.
Assay [2] concerns Human papillomavirus type 1a E7 protein (residues 1-88). The assay can be described thus: HPV1a E7 small-molecule binders, primary screen, biochemical, small-molecule microarray, residues 1-88, 635 nm (AID 1129). The following applies: small-molecule microarray binding, fluorescence 635 nm; higher = more signal.
In assay [3] the target is Focal adhesion kinase 1 (Homo sapiens) (UniProt Q05397). Put plainly: small-molecule microarray binders of FAK, primary screen, biochemical, 635/667 nm fluorescence, BSA, DTT (AID 1130).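 Note: composite of spot emission at 667 nm and signal to noise over triplicate slides.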 The conditions noted are these: PTK2 binding, 635 nm fluorescence, higher = more signal.
Assay [4] deals with Fibrinogen (Alexa647-labelled). Put plainly: fibrinogen binders on compound microarrays, profiling panel, artefact control for SMM control-protein annotation, biochemical, small-molecule microarray, 635/667 nm fluorescence (AID 1131).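 Note: z-score merges 667 nm fluorescence with per-spot signal-to-noise over triplicate slides.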 The following applies: fibrinogen-A647 binding fluorescence, higher = more signal.
Assay [5] concerns the target Follistatin (Homo sapiens) (UniProt P19883). Put plainly: follistatin binders on small-molecule microarrays, primary screen, biochemical, small-molecule microarray, 635/667 nm fluorescence (AID 1132). The conditions noted are these: FST binding, 635 nm fluorescence, higher = more signal.
Assay [6] has as its target Fibroblast growth factor 2 (Homo sapiens) (UniProt P09038). The assay can be described thus: FGF2 binders on small-molecule microarrays, primary screen, biochemical, small-molecule microarray, 635/667 nm fluorescence (AID 1133). The conditions noted are these: small-molecule microarray binding, FGF2, fluorescence 635/667; higher = more signal.
Assay [7] in a line: mitochondrial membrane potential change in A549 cells, profiling panel, cell-based, JC-1 fluorescence, basal, 24 h, 100 nL (AID 1138).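 Note: A549 lung adenocarcinoma cells under basal conditions with no added stimulus; test concentration not given here.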 The conditions noted are these: higher = more signal.
A further assay relates to Lefty1. The assay can be described thus: Lefty1 binders on small-molecule microarrays, primary screen, biochemical, small-molecule microarray, 635/667 nm fluorescence (AID 1139). The following applies: small-molecule microarray binding, fluorescence 635/667; higher = more signal.
Assay [8] deals with wheat germ agglutinin (Triticum aestivum), Alexa647-labelled. The assay can be described thus: wheat germ agglutinin binders on compound microarrays, profiling panel, artefact control for SMM control-protein annotation, biochemical, small-molecule microarray, 635/667 nm fluorescence (AID 1140).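 Note: score merges 667 nm feature emission with signal to noise over triplicate slides.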 The conditions noted are these: WGA-A647 binding, 635 nm fluorescence, higher = more signal.

Assay [9] has as its target Luciferin 4-monooxygenase (Photinus pyralis) (UniProt P08659). Put plainly: firefly luciferase enzyme inhibitors, primary screen, biochemical, luminescence, purified enzyme, 2006 set (AID 1141).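 Note: cell-free assay with purified firefly luciferase at 100 ng per well in PBS; test concentration not given here.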 The conditions noted are these: SteadyGlo luminescence, 30 min, higher = more signal, called active from +8 up or from −8 down.

Activity calls are given as the source filed them.

Luciferin 4-monooxygenase (Photinus pyralis), sequence (P08659 whole entry, looked up): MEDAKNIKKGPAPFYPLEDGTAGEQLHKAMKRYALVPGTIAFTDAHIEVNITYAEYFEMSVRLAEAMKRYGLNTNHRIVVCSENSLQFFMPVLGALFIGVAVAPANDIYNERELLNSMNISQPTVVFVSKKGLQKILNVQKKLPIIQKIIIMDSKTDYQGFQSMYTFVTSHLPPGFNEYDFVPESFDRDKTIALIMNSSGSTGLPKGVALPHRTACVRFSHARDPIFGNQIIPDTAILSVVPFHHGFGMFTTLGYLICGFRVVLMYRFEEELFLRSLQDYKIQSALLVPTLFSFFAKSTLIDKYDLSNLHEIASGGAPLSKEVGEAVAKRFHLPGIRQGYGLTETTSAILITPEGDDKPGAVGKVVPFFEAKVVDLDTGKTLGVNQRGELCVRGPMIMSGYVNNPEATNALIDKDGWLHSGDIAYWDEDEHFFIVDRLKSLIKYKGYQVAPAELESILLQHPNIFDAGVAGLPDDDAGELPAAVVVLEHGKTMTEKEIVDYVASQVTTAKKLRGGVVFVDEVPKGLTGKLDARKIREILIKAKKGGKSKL
Fibroblast growth factor 2 (Homo sapiens), sequence (P09038 whole entry, looked up): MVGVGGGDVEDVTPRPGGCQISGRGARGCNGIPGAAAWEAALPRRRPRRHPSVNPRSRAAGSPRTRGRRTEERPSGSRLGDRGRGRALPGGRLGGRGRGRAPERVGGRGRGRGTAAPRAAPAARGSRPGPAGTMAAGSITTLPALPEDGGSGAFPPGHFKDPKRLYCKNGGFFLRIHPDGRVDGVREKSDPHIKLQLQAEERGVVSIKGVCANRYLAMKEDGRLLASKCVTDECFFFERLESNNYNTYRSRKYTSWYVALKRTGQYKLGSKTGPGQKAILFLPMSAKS
Focal adhesion kinase 1 (Homo sapiens), sequence (Q05397 whole entry, looked up): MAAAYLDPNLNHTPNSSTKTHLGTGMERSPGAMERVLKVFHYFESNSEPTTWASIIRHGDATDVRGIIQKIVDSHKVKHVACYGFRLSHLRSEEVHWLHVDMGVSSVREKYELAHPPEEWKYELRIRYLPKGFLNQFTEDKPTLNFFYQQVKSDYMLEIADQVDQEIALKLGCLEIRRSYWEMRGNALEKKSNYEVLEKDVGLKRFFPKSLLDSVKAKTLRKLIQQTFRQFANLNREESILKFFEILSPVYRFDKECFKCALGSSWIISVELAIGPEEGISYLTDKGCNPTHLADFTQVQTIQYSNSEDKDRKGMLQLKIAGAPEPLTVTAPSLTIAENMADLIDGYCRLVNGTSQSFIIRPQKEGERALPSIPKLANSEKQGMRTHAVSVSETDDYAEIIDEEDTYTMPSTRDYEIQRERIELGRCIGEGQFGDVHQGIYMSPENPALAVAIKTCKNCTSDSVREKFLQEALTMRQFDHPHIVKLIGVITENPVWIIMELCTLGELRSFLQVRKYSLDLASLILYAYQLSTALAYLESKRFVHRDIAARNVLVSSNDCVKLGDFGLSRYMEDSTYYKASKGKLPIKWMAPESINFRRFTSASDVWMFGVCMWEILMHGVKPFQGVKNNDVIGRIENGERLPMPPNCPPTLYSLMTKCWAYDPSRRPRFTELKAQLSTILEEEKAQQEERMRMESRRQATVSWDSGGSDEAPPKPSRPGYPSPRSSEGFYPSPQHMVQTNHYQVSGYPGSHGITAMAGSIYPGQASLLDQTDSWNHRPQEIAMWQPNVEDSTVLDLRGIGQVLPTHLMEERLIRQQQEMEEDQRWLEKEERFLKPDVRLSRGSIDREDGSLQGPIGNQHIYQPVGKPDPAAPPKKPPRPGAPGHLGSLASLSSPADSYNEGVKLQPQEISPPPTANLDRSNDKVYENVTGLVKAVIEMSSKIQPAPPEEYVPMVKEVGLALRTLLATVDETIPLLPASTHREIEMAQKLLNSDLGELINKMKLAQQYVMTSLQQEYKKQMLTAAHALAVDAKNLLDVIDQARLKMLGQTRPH
Follistatin (Homo sapiens), sequence (P19883 whole entry, looked up): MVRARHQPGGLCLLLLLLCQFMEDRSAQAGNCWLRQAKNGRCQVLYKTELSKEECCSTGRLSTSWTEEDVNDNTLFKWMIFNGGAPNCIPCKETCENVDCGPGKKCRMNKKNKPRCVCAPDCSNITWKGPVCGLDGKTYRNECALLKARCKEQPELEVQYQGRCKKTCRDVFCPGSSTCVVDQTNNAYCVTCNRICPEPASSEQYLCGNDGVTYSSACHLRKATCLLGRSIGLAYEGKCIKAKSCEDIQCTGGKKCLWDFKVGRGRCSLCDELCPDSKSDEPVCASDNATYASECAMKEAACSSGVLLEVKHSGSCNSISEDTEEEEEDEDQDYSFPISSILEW

`O=C1NC(=O)C2C1C=CC(C(O)c1ccc(F)cc1)N2Nc1ccc(Cl)cc1Cl` (stereo not given): the composite z-score in assay [1] is 1.97; in assay [2], 0.638; in assay [3], -0.0637; in assay [4], -0.566; in [5], -0.157; in [6] it was -0.459. In addition, the composite z-score in the assay on Lefty1 is -0.334; in assay [8], -0.0287. Further, the z-score is -0.553 in assay [7] and -1.32 (inactive) in [9].
Take `CN1C(=O)C2C=CC(C(O)c3ccc(I)cc3)N(N(c3ccccc3)c3ccccc3)C2C1=O` (stereo not given): the composite z-score in assay [1] is -0.456; in assay [2], -0.0563; in assay [3] it was -0.164; in assay [4], 0.25; in [5], 0.524; in assay [6], -0.394. Besides, the composite z-score in the assay on Lefty1 was -0.432; in assay [8], 0.536. Moreover, the z-score in assay [7] is 1.74; in assay [9] it was 0.899 (inactive).
For the compound `CN(C)CCCCNC(=O)[C@H]1C[C@H]2C(=O)N[C@@H](CCCCN(C)C)C(=O)N2[C@H]1c1ccc(O)cc1`, the composite z-score in assay [1] was 1.01; in assay [2], -0.102; in assay [3], 0.129; in [4] it was -0.803; in assay [5], 1.19; in [6], 0.988. Moreover, the composite z-score with Lefty1 came out at 0.754; in [8] it was 0.0466. The z-score in [7] was -0.0458; in assay [9], 0.47 (inactive).
Consider `CC1C2C(CCCO)=CC(C3C(=O)N(C)C(=O)C23)N1Cc1cccc(OC(F)(F)F)c1` (stereo not given), for which the composite z-score in assay [1] came to 0.503; in assay [2], 1.2; in assay [3], 0.849; in [4], 0.971; in [5], 0.301; in assay [6], 0.303. In addition, the composite z-score in the assay on Lefty1 was 0.286; in assay [8] it was 0.877. In addition, the z-score in [7] was -0.703; in [9], -1.02 (inactive).
In the case of `C=CCC(OC(C)=O)[C@@H]1[C@@H](N(Cc2cccc3ccccc23)C(=O)c2ccc(C)cc2)c2cc(OCCCO)ccc2N1C(=O)Cc1ccc2ccccc2c1` (stereo not given in full), the composite z-score in [1] is -0.2; in assay [2], -0.0179; in [3], 0.358; in assay [4] it was 0.535; in assay [5], 0.142; in assay [6], -0.0243. For the same compound, the results for the composite z-score (in the assay with Lefty1; in assay [8]) were -0.136 and -0.0836, respectively. For the same compound, the results for the z-score in [7] and in assay [9] were 1.62 and -0.667 (inactive), respectively.
For the compound `COC(=O)[C@@]1(Cc2ccccc2)[C@H]2c3cc(C(=O)N(C)C)n(Cc4ccc(Cl)c(C(F)(F)F)c4)c3C[C@H]2CN1C(=O)c1ccccc1`, the composite z-score in assay [1] is 1.17; in [2], 1.16; in assay [3] it was -0.104; in assay [4], 0.93; in [5], 1.22; in assay [6], 0.33. Besides, the composite z-score in the assay with Lefty1 amounted to 1.33; in assay [8], 0.674. For the same compound, the z-score was 0.32 in [7] and 1.52 (inactive) in assay [9].
Take `O=C1O[C@H](c2ccccc2)[C@H](c2ccccc2)N2[C@H]1[C@@H](C(=O)O)[C@]1(C(=O)Nc3ccc(C#CC4(O)CCCCCC4)cc31)[C@H]2c1ccccc1OCCO`: the composite z-score stood at 1.16 in assay [1]; 1.23 in assay [2]; 0.854 in assay [3]; 0.924 in assay [4]; 0.729 in assay [5]; 0.435 in assay [6]. For the same compound, the composite z-score with Lefty1 is 0.664; in assay [8], 1.25. For the same compound, the z-score in assay [7] is 0.833; in assay [9] it was -3.82 (inactive).
For the compound `COc1ccc(C(O)C2C=CC3C(=O)N(c4ccccc4)C(=O)C3N2Nc2ccccc2F)c2ccccc12` (stereo not given), the composite z-score in [1] turned out to be 1.95; in [2], 1.23; in assay [3], 1.03; in [4] it was 0.995; in assay [5], 1.33; in assay [6], 0.716. Besides, the figures for the composite z-score (in the assay on Lefty1; in assay [8]) were -0.111 and 1.29, respectively. For the same compound, the z-score in assay [7] was -0.646; in assay [9] it was -1.77 (inactive).
On to `CN1C2C=C(c3ccc(CO)cc3)C(C3C(=O)N(C(N)=O)C(=O)C32)C1C1CC1` (stereo not given), for which the composite z-score is 0.573 in assay [1]; -0.241 in [2]; -0.215 in assay [3]; 0.586 in assay [4]; -0.189 in assay [5]; -0.379 in assay [6]. For the same compound, the composite z-score in the assay with Lefty1 was -0.72; in assay [8], 0.239. The figures for the z-score in [7] and in assay [9] were -0.572 and -0.0168 (inactive), respectively.
For the compound `COc1ccc(CCNC(=O)[C@@H]2c3ccccc3C(=O)N(Cc3cc(F)cc(C(F)(F)F)c3)[C@H]2c2ccc(CO)cc2)cc1`, the composite z-score in assay [1] worked out at 0.634; in [2], 0.544; in assay [3], 0.137; in [4], 0.227; in assay [5], 1; in assay [6], 0.409. Further, the composite z-score in the assay on Lefty1 was -0.192; in assay [8] it was 0.871. Also, the z-score was 3.34 in assay [7] and -1.13 (inactive) in assay [9].
For `C[C@]1(C(=O)NCC(F)(F)F)c2ccccc2C(=O)N(Cc2cc(C(F)(F)F)cc(C(F)(F)F)c2)[C@H]1c1ccc(CO)cc1`, the composite z-score is 0.0266 in assay [1]; 0.416 in assay [2]; 0.0715 in [3]; 0.412 in assay [4]; -0.0478 in assay [5]; 0.292 in [6]. Moreover, the composite z-score in the assay on Lefty1 was -0.541; in assay [8] it was -0.174. Besides, the values for the z-score in assay [7] and in assay [9] were 1.23 and -1.17 (inactive), respectively.
Take `CC1(C)OB(/C=C\CC(OC(=O)c2ccncc2)c2ccccc2)OC1(C)C` (stereo not given): the composite z-score in [1] was 1.33; in assay [2], 0.22; in assay [3], -0.113; in [4], -0.857; in assay [5] it was -0.397; in assay [6], -1.03. Moreover, the composite z-score in the assay on Lefty1 is -1.2; in assay [8] it was -1.28. Moreover, the z-score in assay [7] is -0.242; in assay [9], -0.0512 (inactive).
Turning to `COC(=O)[C@H](Cc1ccccc1)N1CC(C)(OC)O[C@@H](Cc2ccccc2)[C@H]1/C=C/C1CC1` (stereo not given in full), the composite z-score in [1] is 0.575; in [2], 0.145; in assay [3] it was 0.0639; in assay [4] it was 0.47; in [5] it was 0.0103; in [6], 0.0959. Moreover, the values for the composite z-score (in the assay with Lefty1; in [8]) were -0.14 and 0.808, respectively. Also, the z-score in [7] is 0.385; in [9], -0.138 (inactive).
